These results are taken from PubChem BioAssay.

Activity calls are given as the source filed them.

Test [1] deals with Human papillomavirus type 1a protein E7 (residues 44-93). As to the kind of experiment: small molecules binding HPV E7 44-93 – biochemical, small-molecule microarray, residues 44-93, 635 nm fluorescence, primary screen (AID 1108).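 Also: E7 fragment applied at 1 µg/mL in TBST for 1 h at 4 C; score combines spot fluorescence with its signal to noise ratio.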 Particulars: fluorescence 635 nm, higher = more signal.
Test [2] is described as follows: hepatitis C replication reporter changes, two-sided – Huh7 cells, luciferase reporter, HCV replication inhibitor project, primary screen (AID 1109).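 Also: huh7 hepatoma cells harbouring a luciferase neomycin HCV replicon reporter; luciferase luminescence as measure of HCV replicon replication; test concentration not given here.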 The conditions noted are these: Huh7 HCV replicon luciferase reporter, 48 h; higher = more signal. (In general: In a reporter assay the amount or activity of a reporter protein is the signal.)
The target of test [3] is Left-right determination factor 2 (Homo sapiens) (UniProt O00292). As to the kind of experiment: small molecules binding LEFTY2 protein – biochemical, small-molecule microarray, 635 nm fluorescence scan, primary screen (AID 1110). The conditions noted are these: higher = more signal.
Sequence of Left-right determination factor 2 (Homo sapiens) (O00292 whole entry, looked up): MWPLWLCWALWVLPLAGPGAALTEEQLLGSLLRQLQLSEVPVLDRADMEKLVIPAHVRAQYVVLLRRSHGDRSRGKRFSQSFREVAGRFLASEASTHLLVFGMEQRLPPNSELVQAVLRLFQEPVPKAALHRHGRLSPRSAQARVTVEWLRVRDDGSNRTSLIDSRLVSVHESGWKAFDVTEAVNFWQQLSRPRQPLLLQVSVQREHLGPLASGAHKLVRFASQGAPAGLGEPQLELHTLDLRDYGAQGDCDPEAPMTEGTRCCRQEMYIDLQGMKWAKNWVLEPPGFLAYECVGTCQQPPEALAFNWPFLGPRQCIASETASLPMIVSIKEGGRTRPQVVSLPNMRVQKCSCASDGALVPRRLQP
Test [4] concerns the target Calmodulin-1 (Homo sapiens) (UniProt P0DP23). The test can be described thus: small molecules binding calmodulin-1 with EGTA – biochemical, small-molecule microarray, Cy5-labelled CALM1, profiling panel (AID 1111).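 Also: labelled calmodulin applied in Tris saline Tween buffer holding calcium plus EGTA and DTT.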 The conditions noted are these: Cy5-CALM1 binding fluorescence, higher = more signal.
Test [5] shares this target. As to the kind of experiment: small molecules binding Ca-loaded calmodulin-1 – biochemical, small-molecule microarray, Cy5-labelled CALM1, plus calcium, artefact control for SMM control-protein annotation, profiling panel (AID 1112).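 Also: score merges spot fluorescence with signal to noise from triplicate slides.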 Particulars: Cy5-CALM1 binding fluorescence, higher = more signal.
A short description of test [6]: probe aWnt5a binding to arrayed compounds – biochemical, biotinylated probe, 635/667 nm fluorescence, primary screen (AID 1113).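 Also: score merges 667 nm fluorescence intensity with signal-to-noise per printed feature.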 Particulars: small-molecule microarray, higher = more signal.
Test [7] can be described thus: probe aShh binding to arrayed compounds – biochemical, biotinylated probe, 635/667 nm fluorescence, primary screen (AID 1114).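 Also: probe is biotin-labelled aShh protein from a stem cell growth factor screen; measures binding of labelled protein to compounds printed on the slide; score merges feature fluorescence at 667 nm with signal-to-noise.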 The conditions noted are these: small-molecule microarray, higher = more signal.
Test [8] in a line: probe aNog binding to arrayed compounds – biochemical, biotinylated probe, 635/667 nm fluorescence, primary screen (AID 1115).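 Also: probe is biotinylated aNog protein used at 0.15 µg/mL for 1 h at 4 C; z-score combines 667 nm fluorescence of each spot with its signal to noise.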 The conditions noted are these: small-molecule microarray, higher = more signal.
Test [9] concerns the target Torsin-1A-interacting protein 1 (Homo sapiens) (UniProt Q5JTV8). The test can be described thus: compound microarray binding of lysate hLAP1 – cell lysate, small-molecule microarray, COS7 lysate, 635/667 nm fluorescence, primary screen (AID 1116). Particulars: 635 nm fluorescence, higher = more signal.
Test [10] addresses Alpha-bungarotoxin (Bungarus multicinctus) (UniProt P60615). As to the kind of experiment: compounds binding labelled alpha-BTX control protein – biochemical, small-molecule microarray, Alexa647 label, 635/667 nm fluorescence, artefact control for SMM control protein annotation, profiling panel (AID 1117). Particulars: alpha-BTX-A647 binding fluorescence, higher = more signal.
Another test deals with Albumin (Bos taurus) (UniProt P02769). As to the kind of experiment: compounds binding labelled BSA control protein – biochemical, small-molecule microarray, Alexa647 label, 635/667 nm fluorescence, artefact control for SMM control protein annotation, profiling panel (AID 1118).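 Also: score merges 667 nm emission intensity and signal-to-noise per printed compound spot.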 The conditions noted are these: BSA-A647 binding, fluorescence 635 nm, higher = more signal.
Sequence of Albumin (Bos taurus) (P02769 whole entry, looked up): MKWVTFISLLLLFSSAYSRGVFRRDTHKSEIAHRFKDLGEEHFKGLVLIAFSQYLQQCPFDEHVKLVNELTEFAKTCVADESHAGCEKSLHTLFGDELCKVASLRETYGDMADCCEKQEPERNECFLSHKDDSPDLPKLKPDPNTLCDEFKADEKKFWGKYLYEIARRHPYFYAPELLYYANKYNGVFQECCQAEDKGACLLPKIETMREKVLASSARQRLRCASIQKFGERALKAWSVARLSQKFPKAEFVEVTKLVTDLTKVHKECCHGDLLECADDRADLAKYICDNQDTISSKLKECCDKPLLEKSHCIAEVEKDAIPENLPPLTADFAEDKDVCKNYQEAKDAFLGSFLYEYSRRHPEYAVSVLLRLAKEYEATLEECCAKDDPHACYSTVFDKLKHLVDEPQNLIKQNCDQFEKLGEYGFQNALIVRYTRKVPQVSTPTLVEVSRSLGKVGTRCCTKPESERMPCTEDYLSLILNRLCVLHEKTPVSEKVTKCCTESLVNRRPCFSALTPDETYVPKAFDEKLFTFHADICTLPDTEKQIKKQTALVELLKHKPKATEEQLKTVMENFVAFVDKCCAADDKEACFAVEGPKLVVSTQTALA
Test [11] in a line: probe aXIP binding to arrayed compounds – biochemical, NeuroSMM set, 635/667 nm fluorescence, primary screen (AID 1119).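 Also: probe is the protein aXip251-270 applied at 1 µg/mL to compound-printed slides; binding of probe to printed compounds measured as 667 nm fluorescence plus signal to noise.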 The conditions noted are these: small-molecule microarray, higher = more signal, called active from +8 up or from −8 down.
Test [12] in a line: probe aNOTCH3 binding on compound microarray – biochemical, small-molecule microarray, 635/667 nm fluorescence, primary screen (AID 1120).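 Also: probe is a biotin-tagged antibody raised against NOTCH3 rather than NOTCH3 protein; score merges spot fluorescence near 667 nm with spot signal to noise.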 Particulars: higher = more signal.
A short description of test [13]: probe aNOTCH2 binding on compound microarray – biochemical, small-molecule microarray, 635/667 nm fluorescence, primary screen (AID 1121).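 Also: score merges feature fluorescence read at 667 nm with its signal to noise.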 The conditions noted are these: higher = more signal.
The target in test [14] is Carbonic anhydrase 2 (Homo sapiens) (UniProt P00918). The test can be described thus: compounds binding carbonic anhydrase 2 – biochemical, small-molecule microarray, Alexa647-labelled CAII, profiling panel (AID 1122). Particulars: CAII-A647 binding fluorescence, higher = more signal.
Test [15] is described as follows: COS7 lysate on small-molecule microarray, probe aHis, 635 nm (AID 1123).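 Also: z-score combines 667nm fluorescence intensity with signal-to-noise per printed compound spot.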 The conditions noted are these: COS7 cell lysate, fluorescence, higher = more signal.
A short description of test [16]: probe aLAP1 signal on lysate-treated microarray – cell lysate, small-molecule microarray, COS7 lysate, primary screen (AID 1124).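 Also: lysate comes from COS7 cells expressing LAP1 and is applied at 0.3 µg/mL; score merges spot fluorescence near 667 nm with signal-to-noise over triplicate slides.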 The conditions noted are these: probe aLAP1, fluorescence, higher = more signal.
Another test relates to Sam68 (KHDRBS1). The test can be described thus: compounds binding KHDRBS1 protein – biochemical, small-molecule microarray, 635 nm fluorescence, primary screen (AID 1125).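 Also: score merges 667 nm channel intensity with signal to noise over triplicate slides.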 The conditions noted are these: higher = more signal.
Test [17] has as its system Chordin-like protein 2 (CHRDL2). As to the kind of experiment: compounds binding chordin-like 2 – biochemical, small-molecule microarray, 635 nm fluorescence, primary screen (AID 1126).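 Also: printed compound slides probed with Chrdl2 protein at 4 µg/mL for 1 h at 4 C; score merges 667 nm emission intensity with signal to noise over three replicate slides.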 The conditions noted are these: fluorescence 635 nm, higher = more signal.
The target in test [18] is Concanavalin-A (Canavalia ensiformis) (UniProt P02866). The test can be described thus: compounds binding concanavalin A lectin – biochemical, small-molecule microarray, Alexa647 label, 635 nm, artefact control for SMM control protein annotation, primary screen (AID 1127).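 Also: z combines 667 nm emission intensity with signal-to-noise across three replicate slides.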 The conditions noted are these: ConA-A647 binding fluorescence, higher = more signal.
Sequence of Concanavalin-A (Canavalia ensiformis) (P02866 whole entry, looked up): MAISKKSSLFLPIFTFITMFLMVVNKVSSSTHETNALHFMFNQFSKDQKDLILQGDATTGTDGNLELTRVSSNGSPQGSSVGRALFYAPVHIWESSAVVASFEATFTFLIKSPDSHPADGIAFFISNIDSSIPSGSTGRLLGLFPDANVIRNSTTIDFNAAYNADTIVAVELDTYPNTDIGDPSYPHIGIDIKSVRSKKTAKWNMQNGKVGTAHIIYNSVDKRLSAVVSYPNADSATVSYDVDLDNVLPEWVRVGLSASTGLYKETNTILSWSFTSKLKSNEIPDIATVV

Sequence of Torsin-1A-interacting protein 1 (Homo sapiens) (Q5JTV8 whole entry, looked up): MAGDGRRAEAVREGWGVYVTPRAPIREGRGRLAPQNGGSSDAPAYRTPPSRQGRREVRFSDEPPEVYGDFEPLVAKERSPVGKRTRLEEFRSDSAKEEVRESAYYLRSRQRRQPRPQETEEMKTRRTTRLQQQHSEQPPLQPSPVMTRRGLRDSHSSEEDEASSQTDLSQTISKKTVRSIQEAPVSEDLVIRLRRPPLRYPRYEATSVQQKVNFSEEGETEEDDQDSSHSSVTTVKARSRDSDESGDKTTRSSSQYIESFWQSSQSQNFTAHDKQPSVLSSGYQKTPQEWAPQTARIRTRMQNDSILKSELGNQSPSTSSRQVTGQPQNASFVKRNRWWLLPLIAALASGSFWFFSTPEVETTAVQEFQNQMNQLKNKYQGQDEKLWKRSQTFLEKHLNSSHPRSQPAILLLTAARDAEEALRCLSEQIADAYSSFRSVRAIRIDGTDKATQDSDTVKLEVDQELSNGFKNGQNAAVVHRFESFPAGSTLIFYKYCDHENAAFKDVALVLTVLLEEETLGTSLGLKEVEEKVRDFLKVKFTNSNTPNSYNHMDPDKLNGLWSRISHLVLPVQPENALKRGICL
Sequence of Alpha-bungarotoxin (Bungarus multicinctus) (P60615 whole entry, looked up): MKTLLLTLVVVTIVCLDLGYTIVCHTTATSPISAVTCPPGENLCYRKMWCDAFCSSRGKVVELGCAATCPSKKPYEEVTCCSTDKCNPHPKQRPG

In the case of `CCN(CC)CC(O)CN1CCCCc2nc(C)c(C)cc21` (stereo not given), the composite z-score in test [1] is -0.0592; in test [3] it was 0.31; in test [4], -0.397; in test [5], -0.125; in [6] it was -0.129; in test [7], -0.138. Besides, the composite z-score in test [8] was -0.0137; in test [9] it was 0.579; in [10], 0.695; with Albumin (Bos taurus), 0.401; in test [12], 0.0026; in [13], -0.195. In addition, the composite z-score is 0.367 in test [14]; 0.243 in [15]; -0.072 in test [16]; 0.334 in the test with Sam68 (KHDRBS1); 0.468 in test [17]; 0.363 in test [18]. The z-score in test [2] was determined as 0.932. Besides, the composite Z-score in test [11] is -0.336 (inactive).

With `CCOC(=O)CCN1C(=O)[C@H]2[C@H]3[C@H](O)[C@H](O)CC(=NNC(=O)OCc4ccc(OC)cc4)[C@H]3CC[C@H]2C1=O`, the composite z-score was 0.451 in test [1]; 0.214 in [3]; -0.211 in test [4]; -0.509 in test [5]; 0.0243 in test [6]; 0.0121 in [7]. The composite z-score was 0.0236 in test [8]; -0.176 in [9]; 0.354 in test [10]; 0.33 with Albumin (Bos taurus); -0.0328 in [12]; -0.061 in test [13]. In addition, the composite z-score is -0.0767 in test [14]; 0.205 in [15]; -0.0428 in test [16]; 0.576 in the test on Sam68 (KHDRBS1); 0.382 in [17]; -0.0813 in test [18]. Besides, the z-score in [2] is -2.44. For the same compound, the composite Z-score in [11] was 0.0321 (inactive).

As to `CCN1C(=O)[C@H]2[C@H]3[C@H](O)[C@H](O)CC(=NO[C@H](C)c4cn([C@H](CO)Cc5ccccc5)nn4)[C@@H]3CC[C@H]2C1=O`, the composite z-score in test [1] was 0.485; in test [3] it was 0.741; in test [4], 0.782; in test [5], -0.0865; in test [6], -0.0573; in [7], -0.358. Also, the composite z-score in [8] is 0.202; in test [9], 0.476; in test [10], 1.29; with Albumin (Bos taurus) it was 0.818; in [12], 0.0539; in test [13] it was -0.135. In addition, the composite z-score in test [14] was 0.412; in test [15], 0.785; in [16] it was 1.39; in the test with Sam68 (KHDRBS1), 1.1; in [17] it was -0.0064; in test [18], 1.05. The compound also yielded a z-score in test [2] of -1.02. Also, the composite Z-score in [11] is 0.444 (inactive).

As to `C=CC[C@@H]1C=C[C@H](ON=CC[C@@H]2C=C[C@H](OC(C)=O)[C@@H](COC(C)=O)O2)[C@@H](CO)O1`, the composite z-score is 1.25 in test [1]; 0.514 in test [3]; 0.501 in [4]; -0.0909 in [5]; 0.423 in test [6]; 0.113 in test [7]. The composite z-score was -0.467 in [8]; 0.223 in [9]; 1.86 in [10]; 0.0919 in the test with Albumin (Bos taurus); 0.164 in [12]; 0.0219 in test [13]. Moreover, the composite z-score in test [14] turned out to be 0.197; in [15], 0.312; in test [16], 0.0839; with Sam68 (KHDRBS1), 1.29; in test [17], 0.441; in test [18], 0.823. In addition, in test [2], the z-score is 0.563. For the same compound, in test [11], the composite Z-score was -0.0027 (inactive).

As to `Cc1ccc(S(=O)(=O)N[C@@H]2COC(=O)CC=C[C@@H](C)[C@H](NS(=O)(=O)c3ccc(C)cc3)COC(=O)[C@H](C)NC(=O)CC=C[C@H]2C)cc1`, the composite z-score was -1.64 in test [1]; 0.846 in test [3]; -0.683 in test [4]; -0.951 in test [5]; -0.194 in test [6]; -0.221 in [7]. The composite z-score in test [8] was 0.122; in test [9] it was -0.123; in test [10], -0.621; with Albumin (Bos taurus), -0.953; in test [12] it was -0.0647; in [13], -0.0808. In addition, the composite z-score was -0.548 in test [14]; -1.18 in test [15]; -0.108 in test [16]; -1.17 in the test with Sam68 (KHDRBS1); 0.835 in test [17]; -1.46 in test [18]. This compound displayed a z-score in test [2] of 0.311. In addition, the composite Z-score in test [11] is -0.211 (inactive).

For the compound `CCO[C@H](c1cc(OC)cc([N+](=O)[O-])c1OC)[C@H](C)[C@@H](OC)[C@H](C)C=CCC(=O)OC`, the composite z-score in [1] is 0.488; in test [3] it was -0.0609; in test [4], 0.379; in test [5], -0.103; in [6] it was -0.0383; in test [7] it was -0.138. In addition, the composite z-score in test [8] was -0.445; in test [9], -0.0844; in test [10], 0.696; in the test with Albumin (Bos taurus), 0.825; in test [12], -0.0947; in test [13] it was -0.0907. Besides, the composite z-score in test [14] was 0.725; in [15], 0.0657; in test [16], -0.0242; in the test on Sam68 (KHDRBS1) it was 0.724; in test [17] it was -0.0602; in [18], 0.666. In [2], this compound registered a z-score of 0.899. The composite Z-score in test [11] is 0.179 (inactive).

`C[C@@H]1CC[C@H]2C(=O)OC(Cc3ccccc3)CN2[C@H]1c1ccc(Br)cc1` (stereo not given in full): the composite z-score in [1] was 0.911; in test [3], 0.34; in test [4], -0.241; in test [5], -0.536; in test [6] it was -0.228; in test [7], -0.0146. In addition, the composite z-score in test [8] was 0.105; in test [9] it was 0.781; in [10], 0.599; with Albumin (Bos taurus), 0.525; in test [12], -0.0362; in [13], -0.198. For the same compound, the composite z-score in test [14] turned out to be 0.186; in test [15], 0.712; in test [16], 0.509; in the test on Sam68 (KHDRBS1) it was 0.64; in test [17], 0.257; in test [18], 0.494. For the same compound, in test [2], the z-score turned out to be 0.161. Moreover, the composite Z-score in [11] is -0.014 (inactive).

Turning to `COC(=O)CC=C[C@@H](C)[C@@H](C=NOC(C)CN1CCCc2nc(C)c(C)cc21)NS(=O)(=O)c1ccc(C)cc1` (stereo not given in full), the composite z-score in test [1] was 1.09; in test [3], 0.817; in [4] it was -0.481; in test [5], -0.56; in test [6], -0.0758; in [7], 0.213. In addition, the composite z-score was -0.0172 in [8]; 0.232 in test [9]; -0.0193 in test [10]; -0.515 with Albumin (Bos taurus); 0.033 in test [12]; 0.0098 in [13]. For the same compound, the composite z-score is -0.19 in test [14]; 0.726 in [15]; 0.416 in test [16]; 1.14 with Sam68 (KHDRBS1); 0.641 in [17]; 0.0308 in [18]. The compound further displayed a z-score in test [2] of -1.05. For the same compound, the composite Z-score in test [11] was 0.964 (inactive).
